Sm TGR block – blocks Schistosoma mansoni thioredoxin glutathione reductase; Q962Y6; purified TGR, DTNB reduction, TNB absorbance 405 nm; Potency, µM (highest dose often 114 µM), for the others: at the highest dose activity change, negative = inhibition, most hits filed as inhibitors; 360,000 compounds, 3% hits; AID 485364; note: potency is the fitted concentration of half-maximal effect; % is set by controls: 0 for no effect and ±100 for the full control effect; nearly all actives have a fitted effect of over 60% in size
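TGR 20 nM + NADPH 100 uM (dispensed conc.), cpd preinc 15 min RT; start with NADPH (500 uM addition) then DTNB (15 mM addition). Kinetic TNB absorbance, 405 nm filter. Four-parameter Hill fit across titration.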
SARS PLP yeast – SARS-CoV PLP inhibition in yeast; S. cerevisiae expressing SARS-CoV PLpro, growth rescue; Potency, µM (top dose mostly 32.9 µM), for inactives: at the top dose activity, positive = growth rescue, usual class: activators; 330,000 compounds, 0.19% hits; calls by dose curve; note: potency is the fitted concentration of half-maximal effect; 0% is about no effect; nearly all actives have a fitted effect of over 55% in size
Tb PYK inh – blocks Trypanosoma brucei pyruvate kinase; Q57TT1; TbPYK enzyme, Kinase-Glo Plus ATP luminescence, 45 min; Potency, µM (top dose mostly 76.8 µM), without a hit: at the top dose activity, negative = inhibition, hits mostly inhibitors; AID 624173; 410,000 compounds, 0.12% hits; note: potency is the fitted concentration of half-maximal effect; % is set by controls: 0 for no effect and ±100 for the full control effect; nearly all actives have a fitted effect of over 50% in size
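Quantitative HTS: titrated library compounds versus trypanosomal pyruvate kinase in TEA buffer (pH 7.2) containing KCl, MgCl2, BSA and Tween-20. Reactions were initiated with ADP, 130 uM final. Kinase-Glo Plus luminescence was read after 45 min at RT.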
LmPK inh – inhibitors of Leishmania mexicana pyruvate kinase. Q27686. purified LmPK, Kinase-Glo ATP luminescence, 1 h. Potency, µM (series often up to 57.5 µM), without a hit: at the highest dose activity change, negative = inhibition, usual class: inhibitors. 290,000 compounds, 0.37% hits; note: potency is the fitted concentration of half-maximal effect; % is set by controls: 0 for no effect and ±100 for the full control effect
Target sequence (Q27686 whole entry, looked up): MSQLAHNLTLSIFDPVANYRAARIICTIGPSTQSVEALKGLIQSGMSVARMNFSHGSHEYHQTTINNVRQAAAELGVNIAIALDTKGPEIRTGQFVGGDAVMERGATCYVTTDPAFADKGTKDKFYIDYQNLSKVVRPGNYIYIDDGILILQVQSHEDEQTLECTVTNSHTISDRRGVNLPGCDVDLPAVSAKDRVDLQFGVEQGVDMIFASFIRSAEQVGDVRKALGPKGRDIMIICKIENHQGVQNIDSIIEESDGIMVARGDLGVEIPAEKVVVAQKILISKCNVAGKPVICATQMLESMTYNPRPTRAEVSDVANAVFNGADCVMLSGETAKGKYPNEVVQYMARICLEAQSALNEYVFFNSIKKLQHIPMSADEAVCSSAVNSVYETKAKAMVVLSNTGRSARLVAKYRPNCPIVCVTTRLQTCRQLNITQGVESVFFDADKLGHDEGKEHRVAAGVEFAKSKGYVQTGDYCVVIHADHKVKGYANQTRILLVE
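qHTS format; LmPK 0.1 nM; substrates PEP 0.5 mM and ADP 0.1 mM. One-hour room-temperature incubation, then coupled luciferase luminescence; 0.5 nM enzyme wells mark activation.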
NS1 function inh – inhibitors of influenza NS1 protein function. Potency, µM (doses to about 46.1 µM), for the others: top-dose activity, positive = more growth. AID 2326. 270,000 compounds, 0.4% hits; calls by dose curve; note: potency is the fitted concentration of half-maximal effect; actives are rising curves; nearly all actives have a fitted effect of over 50% in size
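In this qHTS, NS1 from influenza A is expressed in budding yeast, where it slows growth. Cells are switched from glucose to 2% galactose medium (pH 6.0, -URA), treated with compound, and growth recovery is read at OD600.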
RE007 growth inh – less growth of the S. pombe RE007 Vpr strain. Potency, µM (doses to about 92.2 µM), without a hit: at the highest dose activity change, negative = less growth, actives largely listed as inhibitors. 360,000 compounds, 0.21% hits. S. pombe RE007 Vpr strain, BacTiter-Glo ATP luminescence, 24 h. AID 651644; active = well fitted falling curve with a large enough effect; inconclusive = small, poorly fitted or top-dose-only effect; inactive = no such curve, though single readings can be large or run the other way; note: potency is the fitted concentration of half-maximal effect; % is set by controls: 0 for no effect and ±100 for the full control effect; nearly all actives have a fitted effect of over 50% in size
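Fission yeast strain RE007, carrying one chromosomally integrated HIV-1 vpr copy, was seeded at OD 0.01 in PMG+AL medium with 23 nL pinned compound. After 24 h at 30 °C and 99% humidity, viability was read by BacTiter-Glo luminescence.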
LmPK confirm – Inhibits Leishmania mexicana pyruvate kinase, confirmation; shares compounds with LmPK inh; purified LmPK, Kinase-Glo ATP luminescence, 1 h; Potency, µM (titrated, usually from 57.5 µM), for inactives: top-dose activity change, negative = inhibition, most hits filed as inhibitors; 150 compounds, 40% hits; AID 2559;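 active = compounds giving a full or partial concentration-response curve, as inhibitors or activators; inconclusive = weak, top-dose-only or unclear curve responses; inactive = no response at any tested dose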
The depositor's hits bear a star; ? = inconclusive; . = no result shown; [ ] = remark or other dose. Most compounds without a hit are left out; they make up all but 3.3% or so of the library. Unless noted, calls come from the whole dose curve; as a rule, active = well fitted curve in the direction sought with a large enough effect; inconclusive = small, poorly fitted or top-dose-only effect, or another doubt; inactive = no such curve, though single readings can be large; an effect the other way counts as inactive or inconclusive.

SMILES	Sm TGR block	SARS PLP yeast	Tb PYK inh	LmPK inh	NS1 function inh	RE007 growth inh	LmPK confirm
Oc1ccc(CN2CCCCC2)c2cccnc12	0%	-77%	1%	2%	11%	-20%	.
COc1ccc(C(=O)N=c2nc3ccccn3s2)cc1	-2%	-6%	-10%	?	-11%	?	16µM*
C[C@]12CC[C@@H]3c4ccc(O)cc4CC[C@H]3[C@@H]1CC[C@@H]2O	7%	-17%	2%	3%	-23%	8%	.
Fc1ccc(-n2c(-c3ccco3)nc3nc4ccccc4nc32)cc1	0%	5%	-1%	6%	7%	-6%	.
COc1ccc(N=Nc2n(C)c3ccccc3[n+]2C)cc1	5µM*	-3%	.	1.4µM*	-81%	.	13µM*
CCOC(=O)c1nnn(-c2nonc2-n2cccc2)c1CN1CCC(C)CC1	-8%	-8%	2%	1%	-34%	14%	.
Cc1ccccc1-c1nc(-c2ccccn2)no1	61%	-20%	?	2.5µM*	0%	?	12µM*
c1c2c(cc3sc(N4CCCCC4)nc13)OCO2	-9%	-7%	?	7.1µM*	-32%	45µM*	18µM*
Cc1ccc(Cn2cccc(NC(=O)NC3CCCCC3)c2=O)cc1	-36%	1%	-2%	5%	-10%	20%	-1%
COC(=O)CSc1ccc2nnc(-c3ccc(F)cc3)n2n1	9%	-1%	-21%	2%	-8%	11%	0%
Cc1ccc(Cl)cc1NC(=O)Cn1cc(S(=O)(=O)Cc2ccccc2Cl)c2ccccc21	0%	.	3%[15.4 µM]	.	.	.	.
COc1cccc(-n2c(=O)c3sc4ccccc4c3n(CC(=O)Nc3ccccc3OC)c2=O)c1	3%	.	3%	.	.	.	.
NC(=O)Cn1c(=O)n(CCCCCC(=O)NCc2ccccc2)c(=O)c2sccc21	8%	.	7%	.	.	.	.
COC(=O)COc1ccc(/C=C2/SC(=O)N(CC(=O)N3CCCC3)C2=O)cc1Br	3%	2%	0%	-5%	0%	-4%	4%
CCOc1ccc(C(=O)O/N=C(\N)c2ccccn2)cc1	6%	-17%	13µM*	?	-33%	?	6.5µM*
Cc1cc(CN(C)Cc2cn(C)nc2-c2ccc(Oc3ccccc3)cc2)on1	-6%	0%	2%	-5%	-8%	-5%	4%
O=C(NCC1(c2ccccc2)CCCC1)c1ccccc1	4%	17%	-6%	-8%	-16%	3%	.
CC1(C)Cc2c(C#N)c(N3CCN(C(=O)c4ccco4)CC3)nc(Cc3ccccc3)c2CO1	0%	5%	1%	8%	6%	6%	.
Cc1cc(NC(=O)C2CCCN(S(=O)(=O)c3cccc4nonc34)C2)ccc1Br (configuration not stated)	15%	.	2%	.	.	.	.
CCNC(=S)N/N=C/c1cc(C)n(-c2ccc(Cl)cc2)c1C	-1%	-4%	-3%	7%	.	11%	.
O=C(Nc1ccc(Nc2ccccc2)cc1)c1ccc(F)cc1	0%	-2%	4%	1%	-37%	.	.
Cc1cc(-c2nn(-c3ccccc3F)cc2CN2CCCC(C(N)=O)C2)c(C)s1 (configuration not stated)	-9%	0%	-8%	8%	-1%	-5%	.
Cn1cc(C(=O)N/N=C/C2=C(N3CCOCC3)C(=C/c3ccc([N+](=O)[O-])cc3)/CC2)ccc1=O	.	.	3%	.	.	-11%	.
Cc1nc2cc(-c3ccccc3)sc2c(=O)n1N	6%	-10%	10µM*	2.2µM*	.	?	4.6µM*
N/C(=N\OC(=O)c1ccccc1)c1ccccn1	2%	-6%	?	4.5µM*	-1%	?	8.2µM*
SMILES	Sm TGR block	SARS PLP yeast	Tb PYK inh	LmPK inh	NS1 function inh	RE007 growth inh	LmPK confirm
Cn1c(-c2ccc(Br)o2)nc2ccccc21	18µM*	-6%	?	7.9µM*	-80%	?	21µM*
Cc1cccc(N2CCN(C(=O)c3ccc4c(c3)NC(=O)C(CSCc3cccc(F)c3)N4)CC2C)c1 (configuration not stated)	0%	29%	-14%	1%	17%	-2%	.
CCN1C(=O)C2(SC(NC(C)=O)=NN2C(C)=O)c2cc(C)ccc21 (configuration not stated)	5%	-2%	4%	-2%	4%	-6%	2%
CCOC(=O)c1ccc(OCC2c3cc(OC)c(OC)cc3CCN2C(=O)c2ccc(S(=O)(=O)N3CCCC3)cc2)cc1 (configuration not stated)	-2%	.	-2%	.	.	.	.
COc1ccc(-c2cc3nc(C)n(N)c(=O)c3s2)cc1	10%	-7%	?	2µM*	-3%	11µM*	2.9µM*
Cn1cccc1-c1nc2ccc(NC(=O)c3ccccc3)cc2[nH]1	-24%	-10%	4%	0%	-38%	-8%	.
O=C(CCNS(=O)(=O)c1ccc2c(c1)CCCC(=O)N2)Nc1cccc(Cl)c1	4%	.	-5%	.	.	.	.
CCn1c(SCC(=O)Nc2sc3c(c2C#N)CCC(C(C)(C)C)C3)nnc1-c1ccco1 (configuration not stated)	-15%	?	3%	5%	9%	1%	7%
Cn1cc(Cl)c(C(=O)Nc2nc3ccccc3s2)n1	3%	-15%	-10%	7.9µM*	6%	-29%	?
Brc1ccc(N=Nc2ccc3ccccc3n2)cc1	11%	-1%	?	6.3µM*	-3%	-1%	8.2µM*
COC1(OC)N=C(N)C2(C#N)C(c3ccccc3)NC(C)=CC12C#N (configuration not stated)	-2%	3%	-12%	0%	8%	18%	.
COc1ccc(-c2nc(-c3ccccn3)no2)cc1	3%	-5%	?	1.6µM*	-7%	?	6.5µM*
CN1[C@@H]2CC[C@@H]1CC(OC(=O)[C@H](CO)c1ccccc1)C2 (some centres not stated)	.	.	1%	.	.	.	.
Cc1ccc(Cl)cc1N1CCN(S(=O)(=O)c2ccc3c(c2)OCCO3)CC1	7%	-7%	-7%	0%	-4%	-3%	9%
CC1=CC(C)(C)N(C(=O)c2ccccc2)c2ccc(C)cc21	0%	-19%	2%	-1%	-22%	.	5%
COc1cc(/C=N/N2C(C)CCCC2C)cc(OC)c1O (configuration not stated)	45µM*	-1%	-5%	2µM*	?	4%	?
C[C@]12CC[C@@H]3c4cc(O)c(O)cc4CC[C@H]3[C@@H]1CC[C@@H]2O	?	2%	?	0.56µM*	22%	-15%[18.4 µM]	?
O=c1oc2c(CN3CCOCC3)c(O)ccc2c2ccccc12	0%	3%	1%	0%	-8%	-1%	.
COc1cccc(NC(=O)COC(=O)CNC(=O)C2CCCCC2)c1	-6%	1%	2%	.	.	6%	.
CC(=O)/C=N/Nc1ccccc1	-30%	-1%	-3%	0%	6%	8%	.
C=C(C)[C@H]1CC=C(C)/C(=N/NC(=O)CNc2ccccc2OC)C1	-1%	10%	1%	-2%	-2%	-21%	2%
